The values that follow come from PubChem BioAssay (NCATS).

Experiment [1] is described as follows: Cell Viability - BJ (AID 421; calls by dose curve;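 note: potency is the fitted concentration of half-maximal effect; cells exposed to compound for 40 hours at 37 °C before readout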). The following applies: BJ fibroblast viability, qHTS. In a few lines: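 Normal human BJ foreskin fibroblasts, 1500/well in complete medium, treated 40 hr at 37 °C. Cellular ATP by CellTiter-Glo luminescence; normalized to DMSO and 100 uM tamoxifen, AC50 from Hill fit.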
Experiment [2] is described as follows: Cell Viability - Hek293 (AID 427;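 active = compounds whose dose-response curve shows a full or clear partial loss of cell viability, called from curve shape rather than a numeric limit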;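 note: potency is the fitted concentration of half-maximal effect; cells exposed to compound for 40 hours at 37 °C before reading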). The following applies: qHTS. In a few lines:
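HEK293 cells in complete medium were exposed to compound for 40 hr at 37 °C, then cellular ATP was read by CellTiter-Glo luminescence. Data were normalized to DMSO (basal) and 100 uM tamoxifen (100% inhibition), and AC50 came from Hill fits.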
In general terms: In qHTS, concentration-response curves come from the screen itself.

Experiment [3] in a line: Cell Viability - MRC5 (AID 434; calls by dose curve;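 note: potency is the fitted concentration of half-maximal effect; potency reflects cytotoxicity seen as loss of intracellular ATP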). The following applies: MRC5 lung fibroblast viability, qHTS. The essentials: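 Decrease in intracellular ATP, quantified by luciferase light output, reflects compound toxicity toward MRC5 cells exposed for 40 hr in complete culture medium. Concentration-response curves, scaled between DMSO and 100 uM tamoxifen, gave AC50 values.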
A short description of experiment [4]: Cell Viability - SK-N-SH (AID 435; calls by dose curve;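 note: potency is the fitted concentration of half-maximal effect; compound exposure lasted 40 h at 37 °C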). The following applies: SK-N-SH neuroblastoma cell viability qHTS. The essentials: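 CellTiter-Glo ATP luminescence, 20 min RT read; cells pre-plated 5 hr, compound 40 hr at 37 °C, 1500 cells/well, complete medium. Normalized DMSO = 0, 100 uM tamoxifen = 100% inhibition; Hill-fit AC50.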
The nature of experiment [5]: qHTS assay for environmental chemicals that activate the Aryl hydrocarbon Receptor (AhR) signaling pathway (AID 651777). Note: % of control where 0% means no effect; nearly all actives have a fitted effect of over 15% in size. The settings on record: 1A2-DRE human hepatoma cells, luciferase, 24 h; activation: hits give high values. The essentials:
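Following a 24 hr incubation with test chemicals at 37 C and 5% CO2, 1A2-DRE human hepatoma cells received One-Glo reagent; after 30 min at room temperature, luciferase output reflected CYP1A2 induction via AhR.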

Experiment [6] is described as follows: qHTS assay for small molecule agonists of the antioxidant response element (ARE) signaling pathway measured by Nrf2-dependant transcriptional activity - cell viability counter screen (AID 720653; active = well fitted curve in the direction sought with a large enough effect in the repeat runs; an effect the other way counts as inactive or inconclusive; note: potency is the fitted concentration of half-maximal effect; for max response: % is set by controls: 0 for no effect and ±100 for the full control effect). The following applies: ARE-bla HepG2 viability, CellTiter-Glo ATP luminescence, 16 h; max response: hits give low values. In a few lines:
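ARE-bla HepG2 cells (2,000/well) rested 5 hrs at 37C/5% CO2, then exposed to compounds in DMSO for 16 hrs. Viability was read in the same wells as intracellular ATP by luminescence, 30 min at room temperature after reagent addition.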

Experiment [7] is described as follows: Cell Viability - N2a (AID 540).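 For activity change, negative = cytotoxicity: plate controls were DMSO alone for no effect and tamoxifen control for full effect.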 Note: nearly all actives have a fitted effect of over 45% in size. Note: potency is the fitted concentration of half-maximal effect. The following applies: N2a mouse neuroblastoma cell viability; activity change, negative = cytotoxicity: at 92.2 µM (top of the series). The essentials: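 CellTiter-Glo ATP luminescence, read 20 min after reagent at room temperature, reported viability following 40 h compound treatment at 37 °C. N2a mouse neuroblastoma cells seeded 1500/well; Hill equation gave AC50.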

A short description of experiment [8]: Cell Viability - NIH 3T3 (AID 541).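 For activity change, negative = cytotoxicity: plate controls were DMSO alone for no effect and tamoxifen positive control for full effect.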 Note: nearly all actives have a fitted effect of over 25% in size. Note: potency is the fitted concentration of half-maximal effect. The settings on record: NIH 3T3 cell viability, qHTS; activity change, negative = cytotoxicity: at 92.2 µM (top of the series). The essentials:
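Intracellular ATP (CellTiter-Glo luminescence, 20 min at room temperature) measured after 40 hr compound exposure at 37 °C of 1000 NIH 3T3 mouse fibroblasts/well in complete medium; AC50 derived by Hill-equation modelling of qHTS concentration-response curves.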

Experiment [9] in a line: Cell Viability - Renal Proximal Tubule (AID 545).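 For activity change, negative = cytotoxicity: 0% = DMSO only and -100% = 100 µM tamoxifen.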 Note: nearly all actives have a fitted effect of over 40% in size. Note: potency is the fitted concentration of half-maximal effect. The following applies: renal proximal tubule cells viability; activity change, negative = cytotoxicity: at 91.7 µM (top of the series) unless noted. In a few lines: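 Rat kidney proximal tubule cells, freshly isolated; 1000 cells/well, 5 hr settle, compound 40 hr 37 °C. CellTiter-Glo 20 min RT, luminescence read. AC50 by standard Hill fit.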

Experiment [10] is described as follows: Cell Viability - Mesenchymal (AID 546).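 For activity change, negative = cytotoxicity: 0% = DMSO only and -100% = 100 µM tamoxifen.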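 Note: cells exposed to compound for 40 hours before reading.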 Note: potency is the fitted concentration of half-maximal effect. The following applies: mesenchymal cells viability, qHTS; activity change, negative = cytotoxicity: at 91.7 µM (top of the series). In a few lines:
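In this qHTS cytotoxicity format, glomerulus-derived human mesenchymal kidney cells received compound for 40 hr, then luciferase-based ATP quantitation. Concentration-response data were fitted with the Hill equation.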

Experiment [11] can be described thus: Cellular Toxicity (caspase-3) Renal Proximal Tubule (AID 667).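 Note: cells exposed to compound for 16 hours at 37 °C before detection; 0% = DMSO basal and 100% = 10 µM staurosporine.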 The settings on record: renal proximal tubule cells; at 91.7 µM (top of the series) unless noted. In a few lines:
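Luminescent caspase 3/7 signal from peptide-aminoluciferin cleavage measures apoptosis in freshly isolated rat kidney proximal tubule cells after 16 h compound exposure. Concentration-response data are normalized to DMSO and 10 uM staurosporine, and AC50 values come from Hill equation fits.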

The nature of experiment [12]: MultiTox-Fluor Cytotoxicity Assay - LYMP1-002 - Live Cells (AID 955). Note: potency is the fitted concentration of half-maximal effect. The following applies: LYMP1-002 lymphoblastoid live-cell protease fluorescence viability; series mostly up to 46.1 µM. The essentials: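 After 16 h compound exposure at 37 C, live LYMP1-002 lymphoblastoid cells (2500/well) were quantified by cleavage of cell-permeant GF-AFC substrate, read at 405/510 nm after 60 min. Concentration-response fitted with Hill equation for AC50.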

The nature of experiment [13]: MultiTox-Fluor Cytotoxicity Assay - LYMP1-003 - Live Cells (AID 962). Note: potency is the fitted concentration of half-maximal effect. The settings on record: LYMP1-003 lymphoblastoid cells, MultiTox-Fluor live-cell protease fluorescence; series mostly up to 92.2 µM. The essentials:
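Live-cell protease activity (GF-AFC substrate, 405/510 nm, 60 min at room temperature) after 16 h, 37 C compound exposure of human lymphoblastoid LYMP1-003 cells; concentration-response fitted to the Hill equation for AC50.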

Experiment [14] is described as follows: Cell Viability - LYMP2-008 (AID 980). For activity change, negative = cytotoxicity: % is set by controls: 0 for no effect and ±100 for the full control effect. Note: nearly all actives have a fitted effect of over 60% in size. Note: potency is the fitted concentration of half-maximal effect. The following applies: LYMP2-008 lymphoblastoid cell viability, qHTS; series mostly up to 92.2 µM. The essentials: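 Cytotoxicity determined from ATP-dependent luciferase luminescence (CellTiter-Glo) following 24 h compound exposure of human lymphoblastoid LYMP2-008 cells at 37 C. Concentration-response data fitted to the Hill equation to give AC50.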

Where “and” joins values, the source holds several entries; their conditions need not be identical. Identical values can stand only once. Unmarked numbers belong to inactive results. Inconclusive results are not listed. Calls of active or inactive are those of the source. Unless noted, calls come from the whole dose curve; as a rule, active = well fitted curve in the direction sought with a large enough effect; inconclusive = small, poorly fitted or top-dose-only effect, or another doubt; inactive = no such curve, though single readings can be large; an effect the other way counts as inactive or inconclusive.

`Cc1ccc(O)cc1C`: the Potency in experiment [1], in experiment [2], in experiment [3] and in experiment [4] was more than 92 µM throughout. The activation in experiment [5] is 0.215%. Besides, the max response in experiment [6] is -2.94%.
Take `OC(c1ccc(Cl)cc1)(c1ccc(Cl)cc1)C(Cl)(Cl)Cl`: the Potency in [1], in experiment [2], in experiment [3] and in [4] was more than 92 µM in each case. Also, the activity change, negative = cytotoxicity in [7] was -118% (active). Also, the Potency result in [8], in [9], in experiment [10], in experiment [12], in experiment [13] and in experiment [14] was “inactive” in each case. The caspase-3 activation in [11] was 1.02%. Also, in experiment [6], the max response was -1.65%.
Regarding `[CH3][Hg][Cl]`, the Potency is 26.7 µM (active) in experiment [1]; 33.3 µM (active) in [2]; 25.3 µM (active) in experiment [3]; 17.4 µM (active) in [4]; 10 µM (active) in [7]; 0.0316 µM (active) in [8]. In addition, the Potency in experiment [10] was 6.31 µM (active); in [12] it was 12.6 µM (active); in experiment [13] it was 20 µM (active); in experiment [14] it was 5.01 µM (active); in experiment [6] it was 25.1 µM (active). Moreover, in experiment [9], the activity change, negative = cytotoxicity is -104% (active). Also, the caspase-3 activation in [11] is -5.2%. In addition, the activation in [5] was 1.1%.
With `c1ccc2cc3c(cc2c1)-c1cccc2cccc-3c12`, the Potency in experiment [1], in experiment [2], in experiment [3] and in [4] was more than 92 µM in each case. Moreover, the activity change, negative = cytotoxicity in experiment [7] is -2.25%. Moreover, the Potency entry in [8], in [9], in [10], in experiment [12], in [13] and in [14] was “inactive” in each case. In [11], the caspase-3 activation is -4.56%. Moreover, in [6], the max response is -11.7% and -17%.
Take `Oc1c(Br)c(Br)c(Br)c(Br)c1Br`: the Potency in experiment [1] was more than 92 µM; in experiment [3] it was more than 92 µM; in experiment [4], 57 µM. Besides, in [7], the activity change, negative = cytotoxicity was -118% (active). Further, the Potency entry in [8], in experiment [9], in experiment [10], in [12], in experiment [13] and in experiment [14] was “inactive” each time. Besides, in experiment [11], the caspase-3 activation is 1.89%. For the same molecule, in experiment [5], the activation was 0.143%. In experiment [6], the max response was -1.75%.
Take `[Cd+2].[Cl-].[Cl-]`: the Potency in experiment [2] was 51.2 µM (active); in experiment [3], more than 92 µM; in experiment [9], 12.6 µM (active); in [14], 39.8 µM (active). The activity change, negative = cytotoxicity in experiment [7] is -109% (active); in experiment [8] it was -132% (active). Moreover, the caspase-3 activation in experiment [11] is -13.6%. The Potency entry in experiment [12] and in [13] was “inactive” each time. For the same molecule, the activation in experiment [5] was 0.0733%.
As to `C[C@@H]1CC[C@@]2(OC1)O[C@H]1[C@@H](O)[C@H]3[C@@H]4CC[C@H]5C[C@@H](O[C@@H]6O[C@H](CO)[C@H](O[C@@H]7O[C@H](CO)[C@@H](O)[C@H](O[C@@H]8OC[C@@H](O)[C@H](O)[C@H]8O)[C@H]7O[C@@H]7O[C@H](CO)[C@@H](O)[C@H](O[C@@H]8O[C@H](CO)[C@@H](O)[C@H](O)[C@H]8O)[C@H]7O)[C@H](O)[C@H]6O)[C@H](O)C[C@]5(C)[C@H]4CC[C@]3(C)[C@H]1[C@@H]2C`, the Potency was 19.9 µM (active) in experiment [1]; 27.5 µM (active) in experiment [2]; 24.4 µM (active) in experiment [3]; 28.5 µM (active) in experiment [4]; 31.6 µM (active) in [7]; 31.6 µM (active) in experiment [8]. Further, the Potency in experiment [9] is 7.94 µM (active); in experiment [10] it was 31.6 µM (active); in [12] it was 3.98 µM (active); in experiment [13] it was 10 µM (active); in experiment [14], 20 µM (active); in experiment [6], 17.8 µM (active). Further, the caspase-3 activation in experiment [11] is -2.38%. Also, the activation in [5] is -9.71%.
In the case of `N#CC(Cl)Cl`, the Potency in [1] is more than 92 µM; in experiment [2] it was more than 92 µM; in [3], more than 92 µM; in [4], more than 92 µM; in experiment [14], 12.6 µM (active). Moreover, in experiment [7], the activity change, negative = cytotoxicity was 13.8%. The Potency result in experiment [8], in experiment [9], in experiment [10], in [12] and in [13] was “inactive” each time. The caspase-3 activation in [11] was -4.27% [at 91.7 µM, primary cells freshly taken from rat, solvent-only wells 0%, staurosporine 100%]. In addition, in [5], the activation was 1.8%. Also, in experiment [6], the max response was -22.9%.
As for `C(=NC1CCCCC1)=NC1CCCCC1`, the Potency is more than 92 µM in experiment [1]; more than 92 µM in [3]; 10 µM (active) in experiment [7]; 1 µM (active) in [8]; 50.1 µM (active) in [14]; 7.94 µM (active) in [6]. Further, the Potency entry in experiment [9], in experiment [10], in experiment [12] and in experiment [13] was “inactive” throughout. Further, the caspase-3 activation in [11] is 5.14%. For the same molecule, the activation in [5] was 2.78% and 1.69%.
